Experimental data taken from PubChem BioAssay AID1875 (Broad Institute, 2009).
In all, about 300,000 compounds went through this assay and about 65 (0.02%) were called active.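 Rule for the calls: active = lowest replicate activity score at least 50, where 100 means six control SD above control mean; inconclusive = lowest score under 50 but half or more replicates reach 50; inactive = the rest.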 Only a selection was taken, and actives are over-represented in it overall.

experiment: perturbers of mRNA poly(A) processing – luminescence, S. cerevisiae, primary screen (AID 1875);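 note: yeast exposed to compound for 9 h at 30 °C; higher score means more reporter readthrough which indicates perturbed polyadenylation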; conditions: S. cerevisiae SKY197-pL101 polyadenylation reporter, beta-gal luminescence; at 12 µM; stronger effect = higher value; efflux-impaired pdr1/pdr3 knockout yeast; score 100 = 6 SD above DMSO

Activity score, inactive:
COc1ccc(CNC(=O)c2ccc(Br)s2)cc1OC 6.38%
CC(=O)Nc1cccc(OCC(=O)/C=C2\N(C)c3ccccc3C2(C)C)c1 -11.1%
CN(C)C(=O)c1ccc(NC(=O)c2ccccc2-c2ccccc2)cc1 -1.15%
O=C1CSc2ccc(S(=O)(=O)NCc3ccccc3)cc2N1 3.02%
C/C(CC(=O)Nc1ccc(N(C)C)cc1)=N\NC(=O)c1ccccc1F -2.05%
Cc1c(Nc2nc3ccccc3nc2NS(=O)(=O)c2cccs2)c(=O)n(-c2ccccc2)n1C -9.51%
COC(=O)Nc1ccc(S(=O)(=O)N(C)CC(F)(F)C(F)F)cc1 3.96%
COC(=O)CSc1ccc2nnc(CCNS(=O)(=O)c3ccc(C)cc3)n2n1 6.76%
COc1cc(CNc2ncn[nH]2)ccc1OCc1ccccc1C 5.71%
CC1C(=O)NC(=O)C1c1ccccc1 (stereo not given) -10.6%
COc1ccccc1OCc1ccc(C(=O)NC(C)c2ccccc2)o1 (stereo not given) 9.72%
O=c1[nH]cnc(O)c1C(c1ccc(F)cc1)c1c(O)nc[nH]c1=O -1.62%
CCN(CC)c1ccc(C(=O)Nn2c(C)nc3ccccc3c2=O)cc1 -0.748%
Cn1nccc1/C=N\NC(=O)c1ccc(Cl)cc1 7.4%
CN(Cc1nc(-c2cnccn2)no1)Cc1n[nH]c2c1CCCCC2 -15.8%
CC(C)C1Nc2c(C(=O)O)cccc2C(Nc2ccccc2C(=O)O)C1(C)C (stereo not given) 12.3%
Cc1ccccc1N1C(=O)C(Oc2ccc(Cl)cc2)C1CNCC1CCCO1 (stereo not given) -13.7%
COc1cccc2cc(C(C)N(CCCN3CCOCC3)C(=O)Nc3ccc(Cl)cc3)oc12 (stereo not given) -8.58%
O=C(NCCCn1ccnc1)/C(=C\c1ccccc1F)NC(=O)c1ccccc1 11.1%
C=CCN1C(=O)C2(OCCCO2)c2cccc(Cl)c21 -10.9%
O=[N+]([O-])c1cc(C(F)(F)F)ccc1NCCc1ccncc1 -17.4%
Cc1ccc(OCC(=O)NCCCNC(=O)c2cccnc2)cc1C 0.135%
CCCCn1c(N)c(N(CCOC)C(=O)CSCC(=O)Nc2cccc(C)c2)c(=O)[nH]c1=O 10.8%
CN1CCN(C(=O)C(=O)c2cn(CC(=O)N3CCCC3)c3ccccc23)CC1 17%
COC(=O)c1ccccc1NC(=O)C1CCN(C(=O)N2CCOc3ccccc32)CC1 8.38%
S=C(c1ccc(-c2ccccc2)o1)N1CCCCC1 -23.1%
COc1ccc(N2CCN(CCNC(=O)Nc3cc(Cl)ccc3Cl)CC2)cc1 -1.83%
O=S(=O)(NCCc1ccc(Cl)cc1)c1cccs1 14.8%
Cc1ccc(Cl)cc1N1CCN(C(=O)c2cccc3c(=O)c(C)c(-c4ccccc4)oc23)CC1 5.32%
FC(F)(F)c1cc(C(F)(F)F)c2ccc(N3CCN(c4ccccc4)CC3)nc2n1 -28.1%
Cc1cc(C)nc(NS(=O)(=O)c2ccc(N/C=C\C(=O)c3cccs3)cc2)n1 -11%
COc1ccc(N2CCN(CCNC(=O)c3nnc(Cc4c(F)cccc4Cl)o3)CC2)cc1 -12.7%
O=C(CCc1nnc(Cc2ccc3c(c2)OCO3)o1)NCCc1ccccc1Cl 6.46%
CCOc1ccc(S(=O)(=O)NCc2ccc3c(c2)OCO3)cc1C 12.5%
COc1ccc(CCN(C)C(=O)C23CC4CC(CC(Cl)(C4)C2)C3)cc1OC 5.22%
CC1CN(C(=O)COC(=O)c2cccc(NS(=O)(=O)c3ccccc3)c2)CC(C)O1 (stereo not given) 2%
CCCOc1ccc(-c2c(C(=O)N/N=C/c3ccco3)nnn2-c2nonc2N)cc1 -8.58%
CC(=O)N1C(=O)/C(=C2\SC(=S)N(NC(=O)c3ccc(O)cc3)C2=O)c2ccccc21 -6.71%
CC(=O)NC(Cc1ccc(F)c(F)c1)C(=O)NC1CCN(c2nnnn2-c2ccccc2)CC1 (stereo not given) -5.96%
COc1ccccc1C(=O)NNC(=O)CCN1C(=O)/C(=C\c2ccccc2)SC1=S -4.37%
O=C(NCc1ccccc1)C(c1cccnc1)N(C(=O)c1csnn1)c1ccc(F)cc1 (stereo not given) 5.05%
O=C(CSc1ccccn1)Nc1nc2c(ccc3ccccc32)s1 -14.3%
O=C(NCc1ccco1)c1ccc(NS(=O)(=O)c2cccc([N+](=O)[O-])c2)cc1 -6.5%
COc1ccc(Cl)cc1NC(=O)Cn1nc(-c2ccc(C)cc2)n(C)c1=S -3.37%
Cc1ccc(C)c(N2CCN(C(=O)CCCCCn3c(=S)[nH]c4ccc(N5CCOCC5)cc4c3=O)CC2)c1 13.3%
O=C(c1snnc1-c1ccccc1)N1CCOCC1 18.7%
CN(C)Cc1c(O)ccc2c(=O)c(-c3ccccc3Cl)coc12 8.63%
O=C(COc1coc(CN2CCN(c3ccccc3)CC2)cc1=O)N1CCc2ccccc21 -4.04%
CCOc1ccccc1OCCCNCc1ccccc1 14.2%
Cc1ccc(-n2nc(N)c3c(=O)oc(N(C)C)nc32)cc1 -13.9%
COC(=O)c1c(C)[nH]c(C(=O)/C=C/c2ccc(Cl)cc2)c1C -2.04%
Cn1ncc(N2CCN(S(=O)(=O)c3ccc(Br)cc3)CC2)c(Cl)c1=O 13.7%
COc1ccc(C2Nc3ccccc3C(=O)N2c2ccc(Cl)cc2)cc1Cn1cc([N+](=O)[O-])cn1 (stereo not given) -9.63%
Cc1[nH]n(C(N)=S)c(=O)c1N=Nc1ccc(Cl)cc1Cl -14.2%
Cc1ccc(C(=O)NC2CCCC(C)C2C)cc1S(=O)(=O)N1CCCCC1 (stereo not given) 0.169%
Clc1ccc(-c2nnc(-c3ccccc3)nc2N2CCSCC2)cc1 -11%
Cc1ccc(NC(=O)c2cc3ccccc3o2)cc1 -13.9%
CC(C)(C)c1ccccc1NC(=O)CN1C(=O)NC2(CCCC2)C1=O 9.67%
NC(=O)c1oc2ccccc2c1NC(=O)CS(=O)(=O)c1ccccc1 13.3%
Cc1ccc2nc(SCC(=O)Nc3cccc4ccccc34)nc(=O)n2c1 -16.5%
O=C(O)Cn1c(Cc2ccccc2)nc2ccccc21 -5.1%
COc1ccc(NC(=O)C/C(C)=N/NC(=O)c2cnccn2)cc1Cl 4.46%
Cc1ccn2c(=O)nc(SCC(=O)NCc3ccc4c(c3)OCO4)nc2c1 17.3%
CCOC(=O)CNC(=O)CSc1ccc2nnc(-c3cccnc3)n2n1 7.59%
Cc1c(S(=O)(=O)N2CC(C)CC(C)C2)c(=O)n(C)c(=O)n1C (stereo not given) 11.6%
O=C(NCCc1ccccc1)C1CCC(Cn2c(=O)c3ccccc3n(Cc3cccnc3)c2=O)CC1 (stereo not given) -5.99%
CCOc1ccc2sc(NS(=O)(=O)c3ccc(N)cc3)nc2c1 -8.96%
Cc1cccn2c(CN(C)C3CCCc4ccccc43)c(C(=O)N3CCOCC3)nc12 (stereo not given) 10.7%
Cc1ccc(NN=Nc2nc3c([nH]2)c(=O)n(C)c(=O)n3C)cc1 15.9%
S=c1[nH]cc(-c2ccc(Cl)cc2)n1-c1ccccc1 -13.1%
COc1ccccc1N1CCN(C(=O)c2cc(=O)c3cc(C)cc(C)c3o2)CC1 -11.1%
Cc1cc(C)c(OCC(=O)N(Cc2cccs2)C2CCS(=O)(=O)C2)c(C)c1 (stereo not given) 21.1%
COc1ccc2oc(=N)c(C(=O)Nc3ccc(Br)cc3)cc2c1 0.299%
O=C(NCCS(=O)(=O)N1CCN(c2ccccc2F)CC1)c1ccc(Br)o1 1.43%
COc1ccccc1OCC(=O)Nc1ccccc1C(=O)NC1CC1 -4.06%
CC(C)CCNC(=O)c1cccnc1Sc1ccccc1 -10.2%
Cc1ccccc1CN1C[C@@H]2C[C@@H](c3cn(C)nc3-c3ccccc3)N3CCC[C@@]23C1=O -0.645%
Cc1ccc(N(Cc2cc(=O)[nH]c3ccccc23)C(=O)CCl)cc1 29.9%
Cc1c(Br)cc(C(=O)N2CCCCCC2)c(C)c1C -12.8%
Brc1ccccc1/C=N/Nc1nc2ccccc2o1 -16.6%
Cc1ccc(S(=O)(=O)C2C(=O)NC3(C)CC2c2ccccc2O3)cc1 (stereo not given) 1.24%
O=C(c1ccncc1)N1CCN(S(=O)(=O)c2cc(C(F)(F)F)cc(C(F)(F)F)c2)CC1 9.96%
COCCCNC(NC(=O)c1ccc(C)cc1)C(Cl)(Cl)Cl (stereo not given) 8.69%
CCc1ccc2nc3sc(C(=O)Nc4nnc(CC)s4)c(N)c3cc2c1 34.8%
O=C(NN1C(=O)C2C3C=CC(O3)C2C1=O)c1ccncc1 (stereo not given) 2.42%
COc1ccc(C(=O)N(Cc2ccccc2)c2ccc(C)cc2)cc1S(=O)(=O)N1CCOCC1 -2.8%
CCCCn1c(N)c(N(CCOC)C(=O)c2cccc(OCc3ccccc3)c2)c(=O)[nH]c1=O -6.78%
N#CCSc1nc2ccc(N3CCOCC3)cc2c(=O)n1CCc1ccccc1 -15.9%
O=C(Nc1ccccc1N1CCOCC1)c1ccc(OCc2cscn2)cc1 3%
Cc1ccc2nsnc2c1S(=O)(=O)N1CCCC1C(=O)O (stereo not given) 12.1%
